In PubChem BioAssay (EPA / NIEHS):
More than one record can exist for a structure, and the calls need not agree. Calls of active or inactive are those of the source. The calls were made as follows: active = hit-call score of the fitted dose curve at least 0.9, where 1 is the maximum; inactive = score below 0.9.

Experiment: BSK_3C_uPAR: BioMAP Diversity Plus: 3C Assay for Urokinase-type plasminogen activator receptor (uPAR) Biomarker Activity (AID 2282998)
Details: BioMAP 3C HUVEC, uPAR biomarker ELISA; actives raise or lower the signal
Method: BSK_3C is a cell-based, multiplexed-readout assay that uses umbilical vein endothelium, a human vascular primary cell, with measurements taken at 24 hours after chemical dosing in a 96-well plate.BSK_3CAR is an assay component measured in the BSK_3C assay. It measures uPAR antibody related to regulation of gene expression using ELISA technology.Data from the assay component BSK_3CAR was analyzed into 1 assay endpoint. This assay endpoint, BSK_3CAR, was analyzed with bidirectional fitting relative to DMSO as the negative control and baseline of activity. Using a type of binding reporter, gain or loss-of-signal activity can be used to understand changes in the signaling as they relate to the gene PLAUR. Furthermore, this assay endpoint can be referred to as a primary readout, because this assay has produced multiple assay endpoints where this one serves a signaling function. To generalize the intended target to other relatable targets, this assay endpoint is annotated to the cytokine intended target family, where the subfamily is plasmogen activator.
The levels of cell surface (or secreted, indicated by the prefix "s") biomarker endpoints were measured by ELISA. Overt cytotoxicity to cells in confluent adherent cultures (all systems other than the BT system) was assessed by measuring total protein levels using sulforhodamine B (SRB) staining in parallel cultures at the time of biomarker measurements, indicated as SRB endpoints. For proliferation assays for adherent cell types, individual cell types are cultured at sub-confluence and relative cell numbers quantified by SRB staining at time points optimized for each system (48 h: 3C and CASM3C systems; 72 h: BT and HDF3CGF systems; 96 h: SAg system). SRB was performed by staining cells with 0.1% SRB after fixation with 10% TCA and reading wells at 560 nm.Viability and proliferation of PBMC (T cells) was quantified by Alamar Blue reduction for the SAg and BT systems. For PBMC viability (referred to as PBMC Cytotoxicity within the assay endpoint names), cells were plated (75,000/well in a 96-well plate) and then chemical samples added for 1 h before addition of activators, SEB and TSST-1 (20 ng/mL final concentration each). Cells were incubated for 90 h. Then, Alamar Blue (20 uL/well) (Invitrogen, Cat DAL1100) was added for 6 h, and the plates were read with a fluorescence microplate reader at 546/580 nm (excitation/emission). For PBMC proliferation, cells were plated and activated as above but incubated for only 16 h prior to addition of Alamar Blue. Plates were read after 6 h.
In the case of `COC(=O)c1ccccc1S(=O)(=O)NC(=O)N(C)c1nc(C)nc(OC)n1`, the outcome is reported as “inactive”. In the case of `O=C(NC(=O)c1c(F)cccc1F)Nc1ccc(OC(F)(F)C(F)OC(F)(F)F)c(Cl)c1` (stereo not given), the outcome is reported as “inactive”. For `COP(=S)(OC)Oc1ccc(SC)c(C)c1`, the outcome was “inactive”. In the case of `CNC(=O)CSP(=S)(OC)OC`, the outcome is reported as “inactive”. With `COC(=O)c1ccccc1S(=O)(=O)NC(=O)Nc1nc(C)nc(OC)n1` the outcome was “inactive”. In the case of `O=C(O)CCCOc1ccc(Cl)cc1Cl`, the outcome is reported as “inactive”. For `O=S(=O)(O)C(F)(F)C(F)(F)C(F)(F)C(F)(F)C(F)(F)C(F)(F)C(F)(F)C(F)(F)F`, the outcome was “inactive” and the AC50 was 32.8 µM (active). In the case of `CC1(C)C(C=C(Cl)Cl)C1C(=O)OC(C#N)c1ccc(F)c(Oc2ccccc2)c1` (stereo not given), the outcome is reported as “inactive”. In the case of `CCCN(CCC)c1c([N+](=O)[O-])cc(C(F)(F)F)cc1[N+](=O)[O-]`, the outcome is reported as “inactive”. In the case of `CC1(c2ccc(Oc3ccccc3)cc2)OC(=O)N(Nc2ccccc2)C1=O` (stereo not given), the AC50 is reported as 25.9 µM (active). For `COP(=S)(OC)Oc1ccc([N+](=O)[O-])cc1`, the AC50 was 33.1 µM (active). In the case of `CCC(C)(NC(=O)c1cc(Cl)c(C)c(Cl)c1)C(=O)CCl` (stereo not given), the AC50 is reported as 14.4 µM (active). With `CCc1ccc(C(=O)NN(C(=O)c2cc(C)cc(C)c2)C(C)(C)C)cc1` the AC50 was 20 µM (active). With `N#Cc1c(Cl)c(Cl)c(Cl)c(C#N)c1Cl` the AC50 was 1.8 µM (active). For `CN1CSC(=S)N(C)C1`, the outcome was “inactive”. With `N#CN` the outcome was “inactive”. In the case of `CC(C)(C)C(O)C(Oc1ccc(Cl)cc1)n1cncn1` (stereo not given), the outcome is reported as “inactive”. With `OCCOc1ccccc1` the outcome was “inactive”. For `[2H]C1([2H])[n+]2ccccc2-c2cccc[n+]2C1([2H])[2H]`, the outcome was “inactive”. In the case of `O=C(O)C(F)(F)C(F)(F)C(F)(F)C(F)(F)C(F)(F)C(F)(F)C(F)(F)F`, the AC50 is reported as 1.51 µM (active) and the outcome is reported as “inactive”. In the case of `CCC(C)Nc1c([N+](=O)[O-])cc(C(C)(C)C)cc1[N+](=O)[O-]` (stereo not given), the AC50 is reported as 17.8 µM (active). With `CCN(CC)C(=O)SCc1ccc(Cl)cc1` the outcome was “inactive”. With `CC[C@H](C)[C@H]1O[C@]2(C=C[C@@H]1C)C[C@@H]1C[C@@H](C/C=C(\C)[C@@H](O[C@H]3C[C@H](OC)[C@@H](O[C@H]4C[C@H](OC)[C@@H](O)[C@H](C)O4)[C@H](C)O3)[C@@H](C)/C=C/C=C3\CO[C@@H]4[C@H](O)C(C)=C[C@@H](C(=O)O1)[C@]34O)O2` (tested in a mixture with another compound) the AC50 was 5.44 µM (active). With `Cc1cc(C)nc(NC(=O)NS(=O)(=O)c2ccccc2C(=O)OC2COC2)n1` the outcome was “inactive”. In the case of `O=C(O)COc1ccc(Cl)cc1Cl`, the outcome is reported as “inactive”. For `CC(C)N(C(=O)COc1nnc(C(F)(F)F)s1)c1ccc(F)cc1`, the outcome was “inactive”. With `C[C@H]1[C@H](c2ccc(Cl)cc2)SC(=O)N1C(=O)NC1CCCCC1` the AC50 was 13.1 µM (active). With `COC(=O)c1ccccc1CS(=O)(=O)NC(=O)Nc1nc(OC)cc(OC)n1` the outcome was “inactive”. In the case of `O=C1c2ccccc2C(=O)N1SC(Cl)(Cl)Cl`, the outcome is reported as “inactive”. In the case of `CNC(=O)Oc1ccccc1OC(C)C`, the outcome is reported as “inactive”. For `CNC(=O)Oc1cccc(N=CN(C)C)c1`, the outcome was “inactive”. With `CCOCN(C(=O)CCl)c1c(C)cccc1CC` the outcome was “inactive”. In the case of `COc1nn(CSP(=S)(OC)OC)c(=O)s1`, the outcome is reported as “inactive”. In the case of `C#CCN1C(=O)COc2cc(F)c(N3C(=O)C4=C(CCCC4)C3=O)cc21`, the outcome is reported as “inactive”. For `CCC(C)(C)C(=O)OC1=C(c2ccc(Cl)cc2Cl)C(=O)OC12CCCCC2`, the AC50 was 33.9 µM (active). With `CCS(=O)(=O)c1cccnc1S(=O)(=O)NC(=O)Nc1nc(OC)cc(OC)n1` the outcome was “inactive”. In the case of `O=[N+]([O-])c1c(Cl)c(Cl)c(Cl)c(Cl)c1Cl`, the outcome is reported as “inactive”. For `CCOC1Oc2ccc(OS(C)(=O)=O)cc2C1(C)C` (stereo not given), the outcome was “inactive”.
